Measurements: publication PMC4336329 (PLoS ONE, 2015)
Among all 310,000 compounds or so, about 14,000 (4.5%) showed an effect of 50% or more. Effects have a minus sign here. The entries come from a sample that favours strong results as a whole.

What follows are compounds tested against human ether-à-go-go-related gene (hERG) potassium channel (human, UniProt Q12809) (assay: primary screen, population patch clamp on CHO cells stably expressing hERG; higher = less effect of the substance).
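Further: peak tail current of the secondary pulse compared with the same well before compound.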

human ether-à-go-go-related gene (hERG) potassium channel, sequence (Q12809 whole entry, looked up): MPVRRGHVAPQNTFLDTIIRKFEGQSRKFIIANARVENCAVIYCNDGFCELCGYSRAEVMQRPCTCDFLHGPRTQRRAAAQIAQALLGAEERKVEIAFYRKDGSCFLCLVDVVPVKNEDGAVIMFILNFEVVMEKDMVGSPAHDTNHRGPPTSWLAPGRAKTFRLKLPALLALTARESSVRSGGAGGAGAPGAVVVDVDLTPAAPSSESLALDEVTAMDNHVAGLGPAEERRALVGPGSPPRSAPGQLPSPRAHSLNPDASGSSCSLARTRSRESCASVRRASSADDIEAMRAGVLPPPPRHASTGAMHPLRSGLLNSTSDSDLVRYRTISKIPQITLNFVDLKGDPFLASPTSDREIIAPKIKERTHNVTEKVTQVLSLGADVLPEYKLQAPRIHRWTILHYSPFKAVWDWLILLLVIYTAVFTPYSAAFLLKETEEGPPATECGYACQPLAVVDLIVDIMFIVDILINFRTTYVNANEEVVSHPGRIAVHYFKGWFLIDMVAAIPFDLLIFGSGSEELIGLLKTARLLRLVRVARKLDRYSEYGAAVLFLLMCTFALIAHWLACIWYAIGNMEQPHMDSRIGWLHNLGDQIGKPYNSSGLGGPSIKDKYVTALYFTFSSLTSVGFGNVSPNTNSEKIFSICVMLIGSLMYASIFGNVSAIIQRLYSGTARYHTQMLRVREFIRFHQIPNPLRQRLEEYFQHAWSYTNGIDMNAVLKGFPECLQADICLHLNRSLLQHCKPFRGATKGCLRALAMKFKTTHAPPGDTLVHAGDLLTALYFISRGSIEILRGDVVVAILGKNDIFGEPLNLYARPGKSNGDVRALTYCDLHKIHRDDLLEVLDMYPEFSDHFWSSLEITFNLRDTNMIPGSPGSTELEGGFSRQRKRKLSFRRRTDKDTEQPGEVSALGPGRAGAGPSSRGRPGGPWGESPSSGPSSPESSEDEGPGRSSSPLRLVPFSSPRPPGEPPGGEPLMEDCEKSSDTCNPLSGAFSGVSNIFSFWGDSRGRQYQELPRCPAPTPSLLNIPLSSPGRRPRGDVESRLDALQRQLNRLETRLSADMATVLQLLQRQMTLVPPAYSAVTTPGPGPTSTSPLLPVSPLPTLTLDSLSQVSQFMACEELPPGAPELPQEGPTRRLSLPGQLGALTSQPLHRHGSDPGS

Row | SMILES | hERG current change (%, negative = inhibition) at 10uM [%]
1 | Cc1ccc(N2CCC(N3CCN(C)C(CCO)C3)CC2)cc1 (stereo not shown) | 12.8
2 | CC(C)(C)n1nnnc1C(c1cccs1)N1CCN(Cc2ccc3c(c2)OCO3)CC1 (stereo not shown) | -19.4
3 | COc1ccc(Nc2nc(N)c([N+](=O)[O-])c(N3CCN(C)CC3)n2)cc1 | -26.6
4 | NC(=O)C1CCN(S(=O)(=O)Cc2ccccc2Cl)CC1 | 14.8
5 | CCOc1ccc(NC(=O)CSc2nnc(CCNC(=O)c3ccc(OC)cc3)n2CC)cc1 | -26.7
6 | COc1cccc(Nc2ncnc3sc(C)cc23)c1.Cl | -8.64
7 | COc1ccc(-n2nc(C(=O)NCC(=O)NCCCN3CC(C)CC(C)C3)c3ccccc3c2=O)cc1OC (stereo not shown) | -34
8 | COc1ccc(-c2cc3c(=O)n(CC(=O)NCCCN4CCC(Cc5ccccc5)CC4)ncn3n2)cc1 | -72.4
9 | O=C(N/N=C/c1cccnc1)c1ccc(NC(=O)c2cccc(Cl)c2)cc1 | 15.3
10 | CCN(Cc1cnn(C)c1)Cc1nc(C(c2ccccc2)c2ccccc2)no1 | -18.2
11 | CCOc1ccccc1NC(=O)CSc1nnc(-c2ccccn2)n1Cc1ccco1 | -67.3
12 | CCc1ccc(C(=O)N2CCC(c3nc4ccccc4s3)CC2)cc1 | -71.9
13 | COc1ccc(S(N)(=O)=O)cc1C(=O)NCCCN1CCN(c2cccc(Cl)c2)CC1.CS(=O)(=O)O | -23.9
14 | COc1ccc(S(=O)(=O)N2CCN(c3ccc(C)cc3C)CC2)cc1OC | 5.72
15 | O=C(N/N=C/c1ccccn1)c1cccc(NC(=O)c2ccccc2Cl)c1 | -4.9
16 | C=CCn1c(CCNC(=O)c2ccccc2F)nnc1SCC(=O)Nc1ccc(OC)cc1 | 3.94
17 | O=C(O)C(=O)O.O=C(c1ccccc1)N1CCN(Cc2ccccc2)CC1 | -9.23
18 | Cc1cc2cc3c(cc2nc1SCC(=O)N1CCN(C(=O)c2ccco2)CC1)OCO3 | -35.3
19 | O=C(c1ccc([N+](=O)[O-])cc1)N1CCN(c2cccc3[nH]ccc23)CC1 | -72.7
20 | CCc1ccc(-c2cc(C)no2)cc1S(=O)(=O)N1CCCN(Cc2ccc(F)cc2)C1 | 5.62
21 | Cc1ccc(NC(=O)C2CCCN(C(=O)c3ccc(Cl)cc3)C2)cc1 (stereo not shown) | -33.4
22 | CCOC(=O)C1=C(C)NC(=O)C(C(N)=O)C1c1ccccc1 (stereo not shown) | 5.2

Row | SMILES | hERG current change (%, negative = inhibition) at 10uM [%]
23 | O=C(O)CCc1ccc(S(=O)(=O)N2CCOCC2)cc1 | 9.65
24 | Cc1cc(F)ccc1N1CCC(N2CCN(CCC(C)C)C(CCO)C2)CC1 (stereo not shown) | -63.5
25 | O=C(COc1ccc(-c2nnc(N3CCCCC3)c3ccccc23)cc1)N1CCCCC1 | -32.3
26 | COc1ccc(OCC(=O)Nc2ccc3c(c2)nc(CCn2ccccc2=O)n3C)cc1 | -10.8
27 | COc1ccc(C(=O)N2CCN(c3ccc(C(C)=O)cc3F)CC2)cc1S(=O)(=O)NC1CC1 | -37.5
28 | CCCCN(CC)CCNC(=O)C1CCN(S(=O)(=O)c2cccc3nsnc23)CC1 | -11
29 | c1ccc(-c2nnc(OCC3CCCO3)c3ccccc23)cc1 (stereo not shown) | -10.8
30 | Cc1cc(Br)ccc1NC(=O)CN(C)C(=O)C1CCN(C(=O)c2ccc(F)cc2)CC1 | -65.1
31 | CC(=O)c1cccc(NC(=O)/C(=C/c2ccco2)NC(=O)c2ccco2)c1 | -18.6
32 | Cc1ccc(S(=O)(=O)N2CCN(Cc3csc(C)n3)CC2)cc1 | 6.87
33 | O=C(O)CNC(=O)c1ccccc1Br | 9.63
34 | COc1ccc(C(CCNC(C)c2ccccc2)c2ccc(F)cc2)cc1 (stereo not shown) | -54.6
35 | CC[n+]1c(/C=C/c2ccc(N(C)C)cc2)ccc2ccccc21.[I-] | -72.9
36 | COc1ccc2oc(C(=O)OCC(=O)NCC3CCCO3)c(C)c2c1 (stereo not shown) | 2.35
37 | CCOC(=O)c1ccc(NC(=O)NC2CC3CCC(C2)N3Cc2nnnn2Cc2ccco2)cc1 (stereo not shown) | -21.1
38 | Cc1ccc(C(=O)NC(C)(COc2nonc2C)COc2nonc2C)cc1 | -40
39 | O=C(C[n+]1cccc(CNC(=O)c2ccc(OC(F)F)cc2)c1)c1ccccc1.[Cl-] | -14.7
40 | CC(C)c1ccc(-c2csc(NC(=O)c3cccs3)c2C(=O)O)cc1 | 18.3
41 | Cn1c(=NC(=O)C2=NNC(=O)CC2)sc2ccccc21 | 15.2
42 | CCCCSc1nnc(-c2ccccc2)c2ccccc12 | -37.3
43 | Cc1cc(C)n2cc(CSc3nnnn3-c3ccccc3)nc2n1 | -56.3
